Measurements taken from PubChem BioAssay (Tox21).
“And” between values parts separate entries of the source, which are not always exact repeats. Equal entries are not always repeated. Results filed as inconclusive are left out. Entries that show only a call come without a potency. A structure can be active in one record and inactive in another. The source made the active and inactive calls. The call rests on the fitted dose curve; in most records, active means well fitted cell-killing curve with a large enough effect in the repeat runs; inconclusive means weak or mixed curves, or effect the other way; inactive means no such curve, though single readings can be large or run the other way.

Assay: qHTS assay to identify small molecule agonists of the vitamin D receptor (VDR) signaling pathway - cell viability counter screen (AID 743224); further: nearly all actives have a fitted effect of over 50% in size
Conditions: VDR-bla HEK293T viability, CellTiter-Glo luminescence, 16 h; series mostly up to 62.6 µM; activity change, negative = cytotoxicity: at the top concentration
Text: U.S. Tox21 Program National Center for Advancing Translational Sciences [NCATS] NIH Chemical Genomics Center [NCGC] U.S. Environmental Protection Agency [EPA] National Institutes of Environmental Health Sciences [NIEHS] National Toxicology Program [NTP] U.S. Food and Drug Administration [FDA] Tox21 Assay Overview: The vitamin D receptor (VDR), a member of nuclear hormone receptor superfamily, plays a critical role in calcium homeostasis and bone metabolism. It is also involved in cell differentiation and growth, and thrombogenicity. […] The cytotoxicity of the Tox21 compound library against the VDR-bla cell line was tested in parallel by measuring the cell viability using CellTiter-Glo assay (Promega, Madison, WI) in the same wells.
Tox21 Assay Protocol Summary: VDR-bla cells were dispensed at 2,000 cells/6 uL/well into black wall/clear-bottom 1536-well plates using a Multidrop Combi (Thermo Fisher Scientific, Waltham, MA) dispenser. After the assay plates were incubated at a 37C and 5% CO2 for 4 h, 23 nL of compounds dissolved in DMSO, positive controls or DMSO only was transferred to the assay plate by a Pintool station (Kalypsys, San Diego, CA). The plates were incubated at 37C and 5% CO2 for 16 h. After 1 uL of LiveBLAzerTM B/G FRET substrate was added using a Bioraptr Flying Reagent Dispenser (FRD) workstation (Beckman Coulter, Indianapolis, IN, USA), the plates were incubated at room temperature for 2 h, and fluorescence intensity was measured by an Envision plate reader (PerkinElmer, Shelton, CT). For cell viability readout that measures cytotoxicity, 3 ul/well of CellTiter-Glo reagent was added into the assay plates using a FRD. After 30 min incubation at room temperature, the luminescence intensity in the plates was measured using a ViewLux (PerkinElmer) plate reader.
Potency means the concentration at half of the fitted maximal effect.

Question: With O=c1oc2ccccc2c(O)c1C(CC(O)c1ccc(-c2ccc(Br)cc2)cc1)c1ccccc1 (stereo not given) as the molecule, how does the “activity change, negative = cytotoxicity” value read?
Answer: The value was 1.43% (inactive).

Question: With CCN(CC)N=O as the molecule, how does the Potency read?
Answer: Its Potency is “inactive”.

Question: With CCCCN(CCCC)N=O as the molecule, how does the Potency read?
Answer: Its Potency is “inactive”.

Question: Which Potency does the source give for C#CCOS(=O)OC1CCCCC1Oc1ccc(C(C)(C)C)cc1 (stereo not given) here?
Answer: The Potency was 6.92 µM (active).

Question: With Nc1ccc(-c2ccc(N)c(N)c2)cc1N as the molecule, how does the Potency read?
Answer: The Potency was “inactive”.

Question: With NCc1cccnc1 as the molecule, how does the Potency read?
Answer: The Potency was “inactive”.

Question: Which Potency does the source give for Nc1ccncc1 here?
Answer: The Potency was “inactive”.

Question: With S=C1NCCN1 as the molecule, how does the Potency read?
Answer: Its Potency is “inactive”.

Question: For CC(C)(C)c1ccccc1O, which Potency is on record?
Answer: Its Potency is “inactive”.

Question: With CCCCOCCOP(=O)(OCCOCCCC)OCCOCCCC as the molecule, how does the “activity change, negative = cytotoxicity” value read?
Answer: Its value is -17% (inactive).

Question: For c1cc(OCC2CO2)ccc1Cc1ccc(OCC2CO2)cc1 (stereo not given), which “activity change, negative = cytotoxicity” value is on record?
Answer: Its value is -3.96% (inactive).

Question: Which Potency does the source give for CNC(=O)N(C)c1nnc(C(C)(C)C)s1 here?
Answer: Its Potency is “inactive”.

Question: Which Potency does the source give for C=CCc1ccc(OC)cc1 here?
Answer: Its Potency is “inactive”.

Question: Which “activity change, negative = cytotoxicity” value does the source give for CCC(C)(C)c1ccc(O)cc1 here?
Answer: The value was 8.33% (inactive).

Question: With CCC(=O)O[C@H]1CC[C@H]2[C@@H]3CCC4=CC(=O)CC[C@]4(C)[C@H]3CC[C@]12C as the molecule, how does the Potency read?
Answer: Its Potency is 12.3 µM (active) and inactive.

Question: For O=[N+]([O-])c1ccc(O)c([N+](=O)[O-])c1, which Potency is on record?
Answer: The Potency was “inactive”.

Question: With CCCCCCCCC(=O)NCc1ccc(O)c(OC)c1 as the molecule, how does the Potency read?
Answer: The Potency was “inactive”.

Question: Which Potency does the source give for O=C(CCl)c1ccccc1 here?
Answer: Its Potency is “inactive”.

Question: For O=[N+]([O-])c1cccc2ccccc12, which Potency is on record?
Answer: The Potency was “inactive”.

Question: For CCOCN(C(=O)CCl)c1c(C)cccc1CC, which Potency is on record?
Answer: Its Potency is “inactive”.

Question: With CCN(CC)C(=O)/C(Cl)=C(\C)OP(=O)(OC)OC as the molecule, how does the Potency read?
Answer: The Potency was “inactive”.

Question: For C=CCN(CC=C)C(=O)C(Cl)Cl, which Potency is on record?
Answer: The Potency was “inactive”.

Question: With c1ccc(P(c2ccccc2)c2ccccc2)cc1 as the molecule, how does the Potency read?
Answer: The Potency was “inactive”.

Question: For N[C@@H](Cc1ccc(N(CCCl)CCCl)cc1)C(=O)O, which Potency is on record?
Answer: Its Potency is “inactive”.

Question: Which Potency does the source give for CCOC(=O)C(C)OC(=O)c1cc(Oc2ccc(C(F)(F)F)cc2Cl)ccc1[N+](=O)[O-] (stereo not given) here?
Answer: Its Potency is “inactive”.

Question: With CCOC(=S)S as the molecule, how does the Potency read?
Answer: Its Potency is 24.5 µM (active) and 20.7 µM (active).

Question: Which Potency does the source give for CCOc1cc(Oc2ccc(C(F)(F)F)cc2Cl)ccc1[N+](=O)[O-] here?
Answer: The Potency was “inactive”.

Question: With Oc1cc(Cl)ccc1Oc1ccc(Cl)cc1Cl as the molecule, how does the Potency read?
Answer: The Potency was 20 µM (active).

Question: For c1nc[nH]n1, which Potency is on record?
Answer: The Potency was “inactive”.

Question: With O=P(Oc1ccccc1)(Oc1ccccc1)Oc1ccccc1 as the molecule, how does the Potency read?
Answer: Its Potency is “inactive”.

Question: With Nc1ccc(Cl)c(Cl)c1 as the molecule, how does the “activity change, negative = cytotoxicity” value read?
Answer: Its value is 2.02% [at 81.1 µM] (inactive).

Question: With O=S(=O)(Oc1ccc(Cl)cc1)c1ccc(Cl)cc1 as the molecule, how does the Potency read?
Answer: The Potency was “inactive”.

Question: For COP(=S)(OC)Oc1ccc([N+](=O)[O-])cc1, which Potency is on record?
Answer: The Potency was “inactive”.

Question: With CCC(CC)Nc1c([N+](=O)[O-])cc(C)c(C)c1[N+](=O)[O-] as the molecule, how does the “activity change, negative = cytotoxicity” value read?
Answer: The value was -16.7% (inactive).

Question: With ClC1C(Cl)C(Cl)C(Cl)C(Cl)C1Cl (stereo not given) as the molecule, how does the Potency read?
Answer: The Potency was “inactive”.

Question: For C=CCc1ccc2c(c1)OCO2, which Potency is on record?
Answer: The Potency was “inactive”.

Question: For CCc1cccc(CC)c1N(COC)C(=O)CCl, which Potency is on record?
Answer: The Potency was “inactive”.

Question: For Brc1ccc(Oc2cc(Br)c(Br)cc2Br)c(Br)c1, which Potency is on record?
Answer: The Potency was “inactive”.

Question: Which Potency does the source give for O=C1C=CC(=O)C=C1 here?
Answer: The Potency was “inactive”.

Question: For CCCCN(CC)c1c([N+](=O)[O-])cc(C(F)(F)F)cc1[N+](=O)[O-], which Potency is on record?
Answer: Its Potency is “inactive”.
